From the supplement of paper PMC3334620
Whole data set: some 33,000 sequences, median “E-score (-0.5 to 0.5)” near -0.04, cut for the highest 2% near 0.36. Many of the other results were omitted from the sample, so the highest values are more common in it than they were.

What follows are sequences tested against T1, Hmlalpha2 (UniProt P0CY09) (assay: PBM E-score (8-mer binding enrichment) (E-score (-0.5 to 0.5)); higher = stronger / more preferred TF binding). Details: protein concentration: 200 nM; construct: GST-full length.
T1 sequence: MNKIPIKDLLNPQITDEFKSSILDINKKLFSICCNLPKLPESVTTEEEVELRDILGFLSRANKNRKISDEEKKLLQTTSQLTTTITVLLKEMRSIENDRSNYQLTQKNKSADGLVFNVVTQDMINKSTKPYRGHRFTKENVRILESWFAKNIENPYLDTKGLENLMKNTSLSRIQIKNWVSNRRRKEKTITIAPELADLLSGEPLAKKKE
Experimental: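 Universal 'all 10-mer' protein binding microarrays (Agilent AMADID 015681) probed with GST-tagged S. cerevisiae TFs (full-length or DBD) made by in vitro transcription/translation (PURExpress), about 100-200 nM. Bound TF was detected with fluorescent anti-GST. Each ungapped 8-mer (which stands for itself and its reverse complement) is scored by the PBM enrichment score (E-score), a modified Wilcoxon-Mann-Whitney statistic from -0.5 to +0.5, computed with the Universal PBM Analysis Suite. Scale: above 0.35 generally sequence-specific binding.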

Sequence	PBM E-score
CATTACAC	0.474
ATCTGCCA	-0.149
CTCCCTCC	-0.389
AGATGCCA	-0.254
CACAGAGA	0.0962
CACACGAA	0.233
TAACACGA	0.469
GACGTAAA	0.28
GATGTAAA	0.433
ACTACATA	0.378
GTGTACAC	0.415
CGCGCGTA	0.283
CATAACAA	0.323
AAAGGCTC	-0.223
CACTACAA	0.268
AAATGTAT	0.277
CTCTACAA	0.277
GACACGGA	0.224
GTAATTAC	0.452
GCTAGCGA	-0.117
CTTATGCA	0.135
ACAGCCGG	-0.073
CTTCAAAC	-0.0259
ACACGAAG	0.358
CCATCGCC	-0.261

Sequence	PBM E-score
CACATGAA	0.237
AGTGTCAA	0.134
AAGCACGC	0.0885
AACAACAT	0.385
TCTAAACA	0.228
TCTACAGA	0.133
AGAACCAT	0.116
CTCGCTAC	-0.181
ACATACAT	0.421
CTTGTGTA	0.41
GAGGATCA	-0.143
CCTGTGTC	0.0583
TCACCTGA	-0.136
CTGGCGAA	-0.103
ATCTACTC	0.00965
ACTTCTTC	0.0141
GAATAACA	0.39
CCATGAGG	-0.313
ACGCGCGT	0.343
AGGGGCCG	-0.365
ACGGTGTA	0.205
CAATTACG	0.349
AGATGTTG	-0.0256
AAAACACA	0.333
AACACATA	0.39

Sequence	PBM E-score
GCATGTAC	0.408
GAATCTTA	-0.127
CTACAAAA	0.0813
GAATGCTC	-0.225
ATGTAAAA	0.474
AGACACGG	0.228
AGCCTCCT	-0.16
ATGACTCG	-0.0578
AAATTTAT	0.201
AGAGGCCT	-0.263
ACGTTGCG	0.0728
GTCGACCA	-0.0364
CAACACGG	0.386
ACCTAAAC	0.098
CCATGTGA	0.184
CATGTCAC	0.245
CCGTGTCA	0.351
ACGGGGGG	-0.22
TCAGAAGA	-0.267
AGCTGGAC	-0.0393
CGCATGTC	0.274
GACATGAC	0.29
AATGTATC	0.284
ATACTATG	0.0473
TATCCTCA	-0.113

Sequence	PBM E-score
AGTTTACC	0.075
GCTACATA	0.255
GTAATACA	0.397
CCCAATCA	-0.113
ATAACCAC	-0.0123
AGGTTATA	0.0651
GCGCGTTA	0.372
ATACATGG	0.451
GCTCAACC	-0.147
GCCACCGC	-0.33
CCGGGGAG	-0.241
GGCCATTA	0.0102
TACATAGA	0.427
TCACGTAA	0.393
ATCTACAT	0.452
ATGTTGTA	0.406
ACTAGGAG	-0.0601
ATGTTAAA	0.473
CGGTTACG	0.0305
GCATAGCC	-0.0671
ATTGTACG	0.123
GCCAAACA	-0.107
ACATGCTA	0.379
GGTCGACC	-0.0813
CTTATGTC	0.117

Sequence	PBM E-score
GAAACCAA	0.00698
GTACATAC	0.362
ATGGGACG	-0.19
AAATTCCT	-0.135
ACTTGTAG	0.0979
ACATGATG	0.348
GTATGTCA	0.352
GCTGGGAC	-0.263
AGAAAGTG	-0.223
ATGTAGTC	0.37
AAAACATG	0.434
GAAGTCTC	-0.247
AATGTAAA	0.434
AGGCGATG	-0.128
CAATAACA	0.239
ACATGCGT	0.399
AAGCGTAT	0.0488
TGTATAAA	0.342
AACATGGC	0.406
CAGCATCC	-0.176
AGAATAGC	-0.15
ATAACACC	0.259
GGGTAAAC	0.0624
ATTTAGCC	0.0155
AGCGCGCA	0.0691

Sequence	PBM E-score
ATGCTGCA	0.0587
AATGTCAA	0.182
CGCGTATC	0.219
ACATAACT	0.325
ATACGTAA	0.379
AGGTCTGG	-0.101
ACTACACT	0.253
ACATGGAA	0.317
AAATTGCC	-0.0531
GAGGTTAC	0.0883
CCGATTAC	0.216
ACTCTACC	-0.0519
GGATTACC	-0.00329
ACCATTGA	0.0496
ATGTGTAG	0.349
AACACAGC	0.379
CGGCCTAG	-0.322
TAGACGCA	0.0971
ATGTGTCA	0.261
CGCTCTTA	0.0692
ACGCGTAA	0.394
ACTGCCCA	-0.0607
ATGTAAAT	0.477
ACGTGTTA	0.45
ACTAACAA	0.253

Sequence	PBM E-score
CTTCTAGC	-0.197
CCATACAC	0.145
AGTGTAAT	0.357
ATGTTTAA	0.387
CGGAGGGC	-0.293
AAATCTTC	0.0872
CAACACTA	0.169
AGGGCCAG	-0.22
ACATGAGT	0.364
AGAACTAA	0.189
ATGTTAGA	0.358
AAGTCGCG	0.111
TAATGTAA	0.431
CGAATGCA	0.145
ATACGTAC	0.242
GCCTGTAA	0.254
CCTTTACG	0.223
AATTACCA	0.273
ACATGATA	0.435
AATATGCT	0.0361
ACATACAG	0.336
CAGCGACG	-0.0401
AATTACCC	-0.0352
AAAACATT	0.242
GAACATGC	0.272

Sequence	PBM E-score
ACTGTGTA	0.443
TGTTGTAA	0.401
AACATGGT	0.384
GGCTCTTA	-0.184
GTTCTACA	0.29
ATACATCC	0.308
CACATGTG	0.163
AACACACG	0.319
GATGTCGA	0.126
CTTATAGA	-0.154
ATTGAGAA	0.142
GCTATCAA	-0.0322
CGGAGAAG	-0.358
AATCGTGA	-0.00694
AGGTTGGG	-0.0364
AGTTGTAA	0.248
ACATGTCG	0.343
ATGAGGAA	0.0377
TATTGTAA	0.318
CTTATGTA	0.409
AGTAATAC	0.211
ATCCAGCA	-0.0498
GAACACGC	0.299
AAACACGT	0.361
GGTATGTA	0.4

Sequence	PBM E-score
ACTAACAC	0.293
TCTTAAAA	-0.0174
CCTGTAAG	-0.00273
CTGTCAAA	0.18
AATAACAT	0.412
TCTACAAA	0.252
TAGTCGCA	-0.085
AGTGTTCA	0.00891
CTGTTTTC	0.036
GGATTACA	0.444
GCTTTACA	0.405
AAGTTGCA	0.109
ACGCAAAA	0.145
GTTATACA	0.4
CACGTTGG	0.109
AGACTGGA	-0.0528
TACATAAA	0.369
AACTCACT	0.0592
ATTGTTGG	0.151
AATAACCT	0.104
CATGGGGC	0.0176
GCTTACAC	0.362
GGCGTGAA	-0.0431
GGTAATAA	0.178
AAACGTGT	0.375

Sequence	PBM E-score
AGTGAACA	0.154
AACATACA	0.368
GTGTTTTA	0.355
ACTTACAA	0.29
ATGTATCC	0.294
CCACATGA	0.109
CGTGTTCC	0.2
CTCCATCC	-0.1
GCCATGGA	-0.178
AGCCTAAG	-0.223
AGCAGGCG	0.046
AGGGTGAC	-0.182
ACGTGTGA	0.229
GGAATACC	-0.0768
ACTAACCC	0.0236
AAACACAA	0.322
ATATAACC	-0.0903
AACACGAA	0.386
ATAACACG	0.461
CTGATTAC	0.369
TAACTACA	0.378
ACAAGTAC	0.165
AAAGCCAT	0.0384
TGGATCCA	-0.063
AAACCACC	-0.166

Sequence	PBM E-score
TCGTTAAA	0.126
ATCGCGTG	0.192
GGACCTTA	-0.238
AACATGAA	0.397
CCATGTCC	-0.00972
GGAATCTA	-0.132
GGATGTCA	0.133
AAACATAC	0.267
ATTTACAC	0.479
TCCTCGCA	-0.204
CGCATTAG	-0.105
AGGTGTAG	0.0925
ACAACATG	0.451
CCAAGTCC	-0.309
CTACTACA	0.304
CATGTGAA	0.318
CCCTTAGA	-0.353
TGTTAACA	0.426
TGATTAAA	0.133
AGTGTTGA	0.238
AGACCACT	-0.00203
TGAAGCAA	0.0475
AGAACATA	0.248
TAATATTA	0.379
GATTCAAC	0.0589

Sequence	PBM E-score
ATCGTGTC	0.358
GGCGGTGA	-0.163
ATACACTC	0.185
CATGTTGC	0.334
ATGGTAGC	-0.037
ACATGTCC	0.351
GACATAGA	0.145
GTTGCACA	0.0871
CTTACAAC	0.301
ACACATGG	0.21
CCGTGTTA	0.44
GATTTTGA	0.12
ATCTTCTA	-0.0325
AAGGCTTC	-0.116
CTAGTTCA	0.0551
ACAATTAC	0.376
AGTTTACA	0.405
AAGAGGGA	-0.246
GACGGTGA	-0.192
AGAGCCGA	-0.106
CATCTACA	0.338
ACTGTCGC	-0.165
CACATAAA	0.259
CCCTTGCC	-0.285
ATAATACA	0.38

Sequence	PBM E-score
ACATGTTC	0.371
ATTCTTAA	0.148
AGATGTAT	0.251
ATGTTTTA	0.422
TCGGAGCA	-0.279
CCTACACA	0.266
GCGTATAC	0.371
CCCTTGGC	-0.35
AGACATAA	0.143
ATGTGAAT	0.297
CCCAAACG	-0.123
CGCCACCG	-0.296
CCGGACAA	0.0112
AGAATCTC	-0.015
CTATGTAA	0.485
GATTGTGC	0.0144
GACTTGGC	-0.347
ATTTAACC	0.0603
ATGGTTAA	0.139
CATAACAG	0.174
ATCAAGTG	-0.0416
CTGTAAAA	0.359
ACATGTTG	0.45
CCGCGATC	-0.238
GACACGTC	0.2

Sequence	PBM E-score
ATCAACAG	0.136
GCATGATA	0.116
ATGTACCC	0.148
AGCGTTAA	0.0425
AATCGTGT	0.406
AAACATGT	0.445
GGTTGAAC	0.081
CAGGCGAA	0.0909
ATGCTGTA	0.136
GCGCAAGA	-0.0432
CGATGTAG	0.106
CGCTGATC	-0.177
GTTATGCA	0.00491
CATGTATC	0.405
ATTACAGA	0.333
CCGTTCCG	-0.225
GATCTAAC	0.0316
CCAGGCAA	-0.265
AGACATAT	0.0652
